Where “and” joins values, the source holds several entries; their conditions need not be identical. Equal values may be shown once. This is part of a sample that, as a whole, favours compounds with a hit. Of some 83,000 tested, about 20% had one in any assay.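 Growth was measured after 48 h exposure to one concentration of compound in 96-well plates. Values under 10 count as active.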 Values without a mark were called inactive. Calls of active or inactive are those of the source.

For this assay, the system named is MDA-MB-468 breast. Description: NCI-60 one-dose screen, 48 h (100 = growth as untreated, 0 = no growth, -100 = all killed). The conditions noted are these: 10 µM unless noted.
For the molecule `O=C1N(Cc2ccccc2Cl)c2ccccc2C12NN=C(c1cccc(Cl)c1)S2` (stereo not given), the growth is -29.6% (active).
For `COc1ccc(C(=O)CSc2nnc(-c3cc(-c4ccccc4)nc4ccccc34)o2)cc1` the value was 104%; for `CCNCCNc1cc(-c2cccc(C(F)(F)F)c2)c(C#N)c2nc3ccccc3n12`, -84.3% (active).
With `CC(C)(C)c1ccc(O)c(-c2ccccc2)c1`, the growth was 140%.
Regarding `C=CC[N+](C)(C)C`, the growth is 97.4%.
`CCCCOC(=O)c1c(C)[nH]c(/C=C2\N=C(c3ccc[nH]3)C=C2OC)c1C`: the growth is -58.2% (active).
`CC1=CC(=O)CC(C)(C)[C@@]1(O)/C=C/C(C)=C\C(=O)O`: the growth is -45.1% (active).
Take `COc1cccc(-c2cc(-c3cccc(Cl)c3)c(C#N)c(=O)[nH]2)c1`: the growth is 70.1%.
With `CCOC(=O)NC(Cc1ccccc1)c1ccccc1` (stereo not given), the growth was 106%.
For `CN(CCCCCl)P(=O)(OCc1ccc([N+](=O)[O-])o1)C(F)(F)C[C@H](NC(=O)CNC(=O)c1ccc(N=[N+]=[N-])cc1)C(=O)NCCc1ccc(O)cc1` (stereo not given in full) the value was 12.5%; for `CCOC(=O)c1nc2c3ccccc3ccn2c1C(=O)OCC`, 109%; for `CCCCCCCCCCCCCCCCNc1ccccc1`, 108%.
Regarding `C[C@@H]1CC[C@H]2[C@@H](C)C(O)O[C@@H]3O[C@]4(C)CC[C@@H]1[C@]32OO4` (stereo not given in full), the growth is 27.7%.
For the molecule `CC(=C(c1ccc(OCCN(C)C)cc1)c1ccc(OCCN(C)C)cc1)c1ccc(Cl)cc1`, the growth was -81.1% (active).
For the molecule `CCOc1cccc(-c2nc3sccn3c2-c2ccnc(S(C)(=O)=O)n2)c1`, the growth was -0.693% (active).
`CCCCOC(=O)C1OC(Oc2ccc3c(C)cc(=O)oc3c2)[C@@H](OC(C)=O)C(OC(C)=O)C1OC(C)=O` (stereo not given in full): the growth was 101%.
As for `CCN(CC)CCN1C(=O)c2c(c3c4cccnc4[nH]c3c3ccc4ccccc4c23)C1=O`, the growth was 63.3%.
For `CCN(CC)CCN1C(=O)c2cccc3c(-c4ccc5c(c4)ncn5C4CCCCC4)ccc(c23)C1=O` the value was -6.34% (active); for `COc1ccc(C(=O)c2cc(OC)c(OC)c(OC)c2)cc1/C=C/C(=O)c1ccc2c(c1)OCO2`, 9.38% (active); for `Cc1ccc(-c2nn(-c3ccccc3)cc2/C=C/C(=O)c2ccc(NC(=O)CCCCCCC(=O)NO)cc2)cc1`, 70.9%.
On to `COc1cc2c(cc1[N+](=O)[O-])-c1ccc([N+](=O)[O-])cc1/C2=N\O`, for which the growth was 49.4%.
Consider `S=c1cnc2ccccc2[nH]1`, for which the growth was 108%.
Take `CCC(O)(C(c1ccccc1)c1ccccn1)C(c1ccccc1)c1ccccn1` (stereo not given): the growth was 114%.
`CO[C@H]1/C=C/O[C@@]2(C)Oc3c(C)c(O)c4c(O)c(c(/C=N/N5CCN(C)CC5)c(O)c4c3C2=O)NC(=O)/C(C)=C\C=C\C(C)[C@H](O)[C@@H](C)[C@@H](O)[C@@H](C)[C@@H](OC(C)=O)[C@@H]1C` (stereo not given in full): the growth is 92.2%.
For `CC(=O)N(CC(O)CO)c1c(I)c(C(=O)NCCO)c(I)c(C(=O)NCC(O)CO)c1I` (stereo not given), the growth is 110%.
As for `O=[N+]([O-])c1cccc2nsnc12`, the growth is 93.1%.
As for `COc1ccc(-c2cc(C(=O)N3N=C(c4ccc(N)cc4)CC3c3ccc(Cl)cc3)c3cc(OC)ccc3n2)cc1` (stereo not given), the growth is 95.8%.
For `COc1cc(NCCCCCNC(C)(C)C)c2ncccc2c1` the value was -6.36% (active); for `CC(N)C(Cc1ccccc1)c1ccc(Cl)cc1` (stereo not given), 83.1%.
For `CNC(=O)c1nn(C)c2c1C(C)(C)Cc1cnc(Nc3ccc(N4CCN(C)CC4)cc3)nc1-2` the value was -13.4% (active); for `O=C(CCCCNC(=O)c1nc(-c2ccccc2)n(-c2ccccc2)n1)NO`, 55.4%; for `COc1ccc2c(c1)NC(=O)CN2c1nc(C)nc2ccccc12`, 9.26% (active).
`O=C(O)C1C2C=CC(C2)C1C(=O)O` (stereo not given): the growth is 119% and 22.9% and 92.2%.
For `CCCCN(CCCC)CCCCCCCCC(O)c1cc2ccccc2c2ccccc12` (stereo not given), the growth was 29.1%.
Regarding `OCc1cnccc1NCCCOc1ccccc1`, the growth is 94.4%.
As for `Nc1c(C(=O)Nc2ccccn2)sc2nc3c(cc12)CCCC3`, the growth was 43.8%.
In the case of `CCCCC1CCc2cccc3c(SCC(=O)N(C)c4ccc(Cl)cc4)cc[n+]1c23` (stereo not given), the growth was 106%.
Consider `CC(=O)Nc1cccc(-c2ccc3c(c2)NC(=O)/C3=C\c2ccc[nH]2)c1`, for which the growth is 21.1%.
Regarding `COc1ccc(/C=C(\C#N)c2ccc(OC)cc2)cc1`, the growth was 7.49% (active).
With `C[C@H]1[C@@H]2[C@H]3CC[C@@H]4[C@@]5(C)Cc6c([nH]c7ccccc67)C(C)(C)[C@@H]5CC[C@@]4(C)[C@]3(C)CC[C@]23CO[C@]1(C)[C@@H](C(=O)/C=C/c1ccccn1)C3`, the growth was 99.3%.

Values taken from PubChem BioAssay (NCI).
